# Compound activity deposited in PubChem BioAssay by several laboratories.
# Most compounds without a hit are left out; they make up all but 1.4% or so of the library.
# CCHF vOTU inh: CCHFV vOTU protease inhibition; Pep-AMC fluorescence; inhibition, % at 11.5 µM; 370,000 compounds, 0.55% hits; AID 651958; in the data active = inhibition above about 30%; note: 0% = vehicle wells with enzyme and 100% = no enzyme wells
# PriA SSB inh: blocks PriA binding to SSB C-terminal tail | AlphaScreen SSBct-PriA binding, biotinylated peptide | inhibition, % at 33 µM | 430,000 compounds, 0.6% hits | AID 1272365; in the data active = inhibition mostly above about 37%, no sharp cut-off; inactive = mostly below about 20%;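 note: plate controls were negative control peptide for no effect and reference peptide for full effect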
# Mtb hypoxia inh: inhibitors of hypoxia-regulated fluorescent reporter in Mycobacterium tuberculosis. 300,000 compounds, 0.1% hits. fluorescence inhibition, % (test concentration not listed). M. tuberculosis hypoxia-regulated fluorescent reporter, fluorescence; in the data active = fluorescence inhibition mostly above about 23%, no sharp cut-off; inactive = mostly below about 17%
# ugtP null kill: kills S. aureus RN4220 lacking UgtP; growth inhibition, % (concentration not given with the values); 330,000 compounds, 0.54% hits; AID 1259309; S. aureus RN4220 ugtP deletion, OD600 growth, 16 h; in the data active = growth inhibition above about 68%;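 note: plate controls were untreated wells for no effect and antibiotic for full effect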
# Sa RN4220 lethal: S. aureus RN4220 growth inhibition | 330,000 compounds, 0.33% hits | inhibition, % (no concentration beside the values) | OD600, 16 h | AID 1259311; in the data active = inhibition above about 85%;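 note: plate controls were untreated cells for no effect and reference antibiotic for full effect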
# * marks the source's active call; other numbers are inactive results; i = inactive; x = no result shown.
SMILES,CCHF vOTU inh,PriA SSB inh,Mtb hypoxia inh,ugtP null kill,Sa RN4220 lethal
O=C(NN=Cc1ccc([N+](=O)[O-])o1)c1cc(-c2cccc(Br)c2)nc2ccccc12,x,18.7,x,100.3*,115.4*
CCC(/C=C1\Sc2ccc(OC)cc2N1CCO)=C\c1sc2ccc(OC)cc2[n+]1CCO,2.7,23.5,x,96.4*,99.0*
O=C(/C=C/c1ccccc1)Nc1nc(-c2ccccn2)cs1,x,15.0,x,x,x
CC(=NO)C(=O)OC1CC(C)CCC1C(C)C (centres undefined),x,-21.6,11.2,-3.4,15.1
CCOc1ccc(NC(=O)c2snnc2C)c([N+](=O)[O-])c1,x,52.0*,x,x,x
CCC(CO)Oc1cc(NCc2ccc(Cl)cc2)c2ncn(C(C)C)c2c1 (centres undefined),3.1,3.5,8.9,7.3,5.5
Cn1cc(S(=O)(=O)N2CCCN(S(=O)(=O)Cc3noc4ccccc34)CC2)cn1,x,-12.0,x,x,x
O=[N+]([O-])c1ccc(-c2cnc(SCc3ccccc3Cl)[nH]2)cc1,4.1,38.9*,11.1,-9.8,5.5
CCCCC(=O)NC(=S)Nc1ccc(S(=O)(=O)N2CCCC2)cc1,9.7,-4.3,12.9,93.6*,5.3
COc1cc(CNCCc2c[nH]c3ccccc23)ccc1OCc1ccc(F)cc1,13.0,39.7*,6.2,-32.9,20.7
O=C(NC(=S)Nc1ccccc1N1CCOCC1)c1ccc(Br)cc1,-10.1,18.8,5.3,93.6*,-7.6
COc1cc(OC)c2c(-c3ccccc3)cc(=O)oc2c1C(CCN1CCOCC1)c1ccc(N(C)C)cc1 (centres undefined),7.8,38.9*,x,x,x
Cn1cc(/C=N/NC(=O)c2cc3cc(Br)ccc3o2)c2ccccc21,6.3,i,x,x,x
O=C(Cc1cccc2ccccc12)Nc1ccc2c(c1)CN(C(=O)C1CC1)CC2,x,-5.0,x,x,x
CCOC(=O)CSc1nc2cccnc2n1-c1ccc(F)cc1,5.1,-5.0,11.4,11.6,0.3
CCOC(=O)C1=C(C)N=C(SCC(=O)N2CCCc3ccccc32)C(C#N)[C@H]1c1ccccc1Cl (some centres undefined),x,-8.0,x,x,x
CN1CCN(S(=O)(=O)c2ccc(NC(=S)NC(=O)c3ccc(Cl)cc3)cc2)CC1,19.4,-0.9,x,90.5*,4.3
CCN(CC)c1ccc(S(=O)(=O)N2CCOCC2)cc1NC(=O)CSc1nncn1C,34.6*,2.5,7.1,9.0,5.1
O=C(CSc1n[nH]c(-c2ccccn2)n1)Nc1cccc(Cl)c1Cl,x,37.8,x,x,x
CC1CCC(C(C)C)C(OC(=O)Cn2c(COc3ccccc3)[n+](C)c3ccccc32)C1 (centres undefined),28.8,5.2,x,100.4*,100.6*
CC(C)CNS(=O)(=O)c1ccc2nc(NC(=O)c3ccccc3Cl)sc2c1,x,41.0*,x,x,x
OC(c1ccccc1)(c1ccccc1)C1CCN(CCCOc2ccc(C(F)(F)F)cc2)CC1,24.0,x,x,x,x
CC(C)(C)NC(=O)C(=O)Nc1nc(-c2ccccn2)cs1,x,101.3*,x,x,x
COC(=O)C1CC(Oc2ccccc2F)CN1S(=O)(=O)c1ccccc1C(F)(F)F (centres undefined),x,-8.0,x,x,x
CC(=O)Nc1ccc(C=NNc2ccc([N+](=O)[O-])cc2S(=O)(=O)Nc2ccccc2C(=O)O)cc1,23.7,-13.2,9.8,18.1,-4.6
SMILES,CCHF vOTU inh,PriA SSB inh,Mtb hypoxia inh,ugtP null kill,Sa RN4220 lethal
CCCc1nnc(NC(=O)c2c(O)c3cccc4c3n(c2=O)CC4)s1,x,1.2,56.0*,100.3*,100.6*
CCN1CCCc2cc(CCNC(=O)c3ccc(OC(C)C)cc3)ccc21,x,61.0*,x,x,x
ON=C(CN1CCCCC1)c1ccccc1,x,-2.5,11.8,21.2,3.8
COc1ccc(CCC(=O)N2CC(n3cc(-c4ccccc4)nn3)C2)cc1Br,x,-24.0,x,x,x
Cc1nc(S(=O)(=O)NCCn2nc(-c3ccncc3)cc2C)cn1C,x,-8.0,x,x,x
O=C(Nc1nnc(C2CC2)o1)c1ccc(S(=O)(=O)N2CCCc3ccccc32)cc1,0.1,18.5,-6.7,94.3*,89.1*
O=C(CCC(=O)Nc1ccc(F)cc1)NN=Cc1cccs1,x,-29.0,-0.9,0.5,3.6
O=C(Nc1nc(-c2ccccn2)cs1)c1ccccn1,x,162.5*,x,x,x
CC(=O)N(c1ccc(C)cc1)C1SC(=O)N(c2ccccc2)C1=O (centres undefined),x,-12.0,x,x,x
CCOC(=O)C1Oc2ccccc2C(c2ccc(C)cc2)=C1C(=O)OC (centres undefined),5.8,-25.9,5.0,95.4*,-0.2
